Bioassay records as filed in PubChem BioAssay.
HepG2 tox – kills HepG2 cells in TGF-b inhibitor counter-screen; HepG2 CAGA-GFP viability, ATP luminescence, 18 h; Potency, µM (highest dose often 46.1 µM), inactives show top-dose activity change, negative = cytotoxicity, usual class: cytotoxic; 410,000 tested, 0.76% active; AID 588856
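CellTiter-Glo luminescence gave cytotoxicity after 18 hours at 37 degrees C. The cells were HepG2 CAGA-GFP in 1% FBS DMEM, stimulated with 500 pg/mL TGF-beta after compound addition. %Activity was normalised to no-cell wells (complete cell-killing) and DMSO (no toxicity), and curves were fitted and classified.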
RORg inh – blocks mouse ROR gamma transcriptional activity; Potency, µM (titrated, usually from 53.6 µM), for inactives: top-dose activity change, negative = inhibition, most hits filed as inhibitors; Drosophila S2 Gal4-RORgamma UAS-luciferase reporter, 20 h; P51450; 310,000 tested, 5.4% active; AID 2551; further: on the % scale 0 is the no-effect control and ±100 the full control effect; nearly all actives have a fitted effect of over 60% in size
Target sequence (P51450 whole entry, looked up, the tested form may be a part): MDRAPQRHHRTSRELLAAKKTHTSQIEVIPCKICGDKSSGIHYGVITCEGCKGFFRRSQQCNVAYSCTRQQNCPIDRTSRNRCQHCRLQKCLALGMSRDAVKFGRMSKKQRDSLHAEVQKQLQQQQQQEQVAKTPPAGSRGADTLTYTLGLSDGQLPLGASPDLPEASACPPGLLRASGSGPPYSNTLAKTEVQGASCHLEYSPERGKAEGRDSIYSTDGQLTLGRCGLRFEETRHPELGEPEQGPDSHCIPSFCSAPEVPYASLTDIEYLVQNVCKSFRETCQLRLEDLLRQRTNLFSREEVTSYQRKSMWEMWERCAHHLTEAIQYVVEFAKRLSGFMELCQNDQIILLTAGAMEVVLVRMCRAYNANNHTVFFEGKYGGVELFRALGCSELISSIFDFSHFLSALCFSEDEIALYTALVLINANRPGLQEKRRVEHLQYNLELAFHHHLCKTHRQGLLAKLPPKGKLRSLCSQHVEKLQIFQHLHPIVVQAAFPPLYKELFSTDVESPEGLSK
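Compounds are pin-transferred onto Drosophila Schneider cells expressing a copper-inducible Gal4–ROR gamma transactivation domain fusion. After 1 hr, copper sulfate is added to 700 uM final; luciferase is read 20 hr later.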
ATXN2 expr inh – inhibitors of ATXN2 expression. AID 1745845. 360,000 tested, 0.72% active. HEK-293 ATXN2-luciferase reporter, luminescence, 24 h. Potency, µM (titrated, usually from 57 µM), for inactives: at the highest dose activity change, negative = inhibition, usual class: inhibitors; further: on the % scale 0 is the no-effect control and ±100 the full control effect; nearly all actives have a fitted effect of over 55% in size
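ATXN2-luciferase reporter cells (luciferase flanked by upstream and downstream ATXN2 gene portions) were treated 24 h at 37 °C with compounds at up to 57 uM. SteadyGlo luminescence gave expression; GF-AFC fluorescence gave viability.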
ATXN viability – cell viability loss in ATXN counter-screen | S2 cells (HEK-293 line with an ATXN2-luciferase reporter) viability, CellTiter-Fluor protease fluorescence, 24 h | Potency, µM (top dose mostly 56.7 µM), usual class: cytotoxic | 400,000 tested, 0.49% active | AID 651635; further: nearly all actives have a fitted effect of over 40% in size
Gal4-VP16 FLuc – counter-screen for ROR gamma inhibitors: Gal4-VP16 reporter; Drosophila S2 Gal4-VP16 UAS-luciferase, luminescence, 20 h; 310,000 tested, 3.5% active; Potency, µM (titrated, usually from 53.6 µM), for the others: at the top dose activity, negative = inhibition, actives largely listed as inhibitors; AID 2546;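 further: Gal4-VP16 expression switched on by copper sulfate through the metallothionein promoter; on the % scale 0 is the no-effect control and ±100 the full control effect; nearly all actives have a fitted effect of over 50% in size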
TGFb inhibitor – TGF-b pathway inhibition | 410,000 tested, 1.2% active | Potency, µM (top dose mostly 46.1 µM), without a hit: top-dose activity, negative = inhibition, actives largely listed as inhibitors | HepG2 CAGA-GFP TGF-b/SMAD3 reporter, GFP fluorescence, 18 h; TGF-beta stimulated, 500 pg/mL final | AID 588855; further: on the % scale 0 is the no-effect control and ±100 the full control effect; nearly all actives have a fitted effect of over 65% in size
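Read-out: total well GFP (ex488/em500-530) summed from mean per-cell fluorescence. Cells: HEPG2 CAGA-GFP, 1% FBS DMEM, 18 h at 37 degrees C with 500 pg/mL final TGF-beta. Unstimulated wells served as the full-inhibition control; stimulated DMSO wells = 0%.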
The depositor's hits bear a star; i = inactive; ? = inconclusive; nt = no result shown; [ ] = dose if it differs, or a comment. Rows were chosen to be rich in hits. Some 6.1% of all compounds tested hit in one or more screens of this group. The call rests on the fitted dose curve; in most records, active means well fitted curve in the direction sought with a large enough effect; inconclusive means small, poorly fitted or top-dose-only effect, or another doubt; inactive means no such curve, though single readings can be large; an effect the other way counts as inactive or inconclusive. Potency means the concentration at half of the fitted maximal effect.

SMILES	HepG2 tox	RORg inh	ATXN2 expr inh	ATXN viability	Gal4-VP16 FLuc	TGFb inhibitor
O=[N+]([O-])c1ccc(-c2cnc(SCc3ccccc3Cl)[nH]2)cc1	-32%	?	30%	i	-3%	-10%
C=CCN1C(=O)C(Cc2ccc(C)cc2)S/C1=N/N=C/c1ccco1 (stereo not given)	4%	-5%	-3%	i	-8%[0.365 µM]	-8%
COC(=O)c1ccccc1NC(=S)N1CCN(c2ccccn2)CC1	-11%	-14%	nt	i	-11%	0%
COc1cccc(CNCc2cccn2-c2nnc(N3CCN(c4ccccc4)CC3)s2)c1	-29%	nt	?	i	nt	?
O=C(Nc1cc(F)ccc1F)C1CCN(c2nc3ccccc3n3cccc23)CC1	1%	nt	nt	nt	nt	-2%
CCCCn1c(=N)n(CC(=O)C(C)(C)C)c2ccccc21	-21%	5µM*	-15%	i	?	-18%
O=C(CNc1ccc2c(c1)OCO2)N/N=C\c1cn(Cc2ccc(F)cc2)c2ccccc12	nt	?	nt	nt	10µM*	nt
O=C(Nc1cccc(O)c1)c1noc2c1CCc1ccccc1-2	-81%	0.35µM*	-28%	?	1.4µM*	?
CCc1ccc(C(=O)Nc2nc(C)cs2)s1	-2%	7.1µM*	?	i	11µM*	0%
Cc1ccc(C(=O)N/N=C\c2ccccn2)cn1	-21%	-30%	-9%	i	20%	9%
CCOc1ccccc1Oc1nc(C)nc2c1oc1ccccc12	-16%	nt	-26%	?	nt	-18%
COc1ccc(C(=O)NC(=S)Nc2nnn(C)n2)cc1	10%	5.6µM*	9%	i	-26%	4%
Cc1ccc2nc(-c3ccc(Cl)c(NC(=O)COc4ccc([N+](=O)[O-])cc4)c3)oc2c1	-95%	nt	49%	i	nt	-23%
COc1ccccc1NC(=O)Cn1c(C)cc(=O)c2cccc(OC)c21	-25%	-33%	-11%	?	28µM*	?
O=C(Nc1nc2c(F)cc(F)cc2s1)c1ccccn1	-32%	0.22µM*	?	?	2µM*	?
C=C(Br)Cn1c(CC(C)C)nc2ccccc21	-10%	35µM*	-10%	i	-6%	10%
Cc1oc(-c2ccc(Cl)cc2)nc1Cn1c(=O)cc(C)c2c(C)nn(-c3cccc(F)c3)c21	-1%	nt	-1%	i	nt	9%
O=c1cc(-c2ccccc2)oc2cc(O)c(O)c(O)c12	-3%	28µM*	19%	i	?	3%
Cc1csc(NC(=O)c2ccco2)n1	0%	-34%[0.365 µM]	44%	?	nt	15%
O=S1(=O)C=C(Sc2nc3ccccc3s2)c2ccccc21	11µM*	4.5µM*	?	7.1µM*	2.8µM*	2.8µM*
Cc1ccc2nc(-c3ccccn3)c(N)n2c1	10µM*	nt	0%	i	nt	17%
Cc1cccc(C(=O)NC(=S)NNC(=O)Cc2ccccc2)c1	0%	10µM*	?	i	-15%	-11%
CC1CC(C)CN(C(C(=O)NC2CCCCC2)c2cc3ccccc3o2)C1 (stereo not given)	-24%	nt	-32%	i	nt	16µM*
COc1cccc([C@@H]2Oc3ccc(OC)cc3/C(=N/OC[C@@H](O)COCc3ccco3)[C@@H]2O)c1	nt	-12%[10 µM]	nt	nt	0%[10 µM]	nt
O=C(CSc1nnc(NC(=O)c2c(F)cccc2F)s1)Nc1ccc(F)cc1	6%	-40%	nt	?	-7%	-12%
SMILES	HepG2 tox	RORg inh	ATXN2 expr inh	ATXN viability	Gal4-VP16 FLuc	TGFb inhibitor
C=CCOc1ccc(CN(C)CC(O)COc2cccc3ccccc23)cc1 (stereo not given)	13µM*	-8%	-25%	i	3%	18µM*
Cn1c(Cc2ccccc2)n[nH]c1=S	0%	?	0%	i	-28%	-24%
COc1ccc2ccccc2c1/C=N/Nc1ccc(Cl)c(C(=O)O)c1	-4%	-29%	22%	i	7%	-15%
Cc1ccc(-n2c(-c3ccco3)n[nH]c2=S)cc1	-2%	11µM*	-1%	i	?	-15%
O=C(COc1ccccc1)N1N=C(c2cccnc2)CC1(O)C(F)(F)F (stereo not given)	1%	-27%	-6%	i	19%	0%
Cc1cc2oc(=O)cc(Cn3ncc(Cl)c(Cl)c3=O)c2cc1Cl	-30%	-23%	25µM*	nt	?	?
O=C(NCCc1ccccc1)c1cccc(N2CCCC2=O)c1	-25%	11µM*	nt	i	10µM*	4%
CCOC(=O)CC1Sc2ccccc2NC1=S (stereo not given)	8%	3.5µM*	1%	i	?	8%
CCN(CC)CCOC(=O)c1ccc(NC(=O)CCCN2C(=O)S/C(=C/c3ccc(OC)cc3)C2=S)cc1	-28%	1µM*	7.1µM*	?	1.6µM*	-7%
CCN(CC)CCCC(C)n1c(-c2ccccc2)nc2c(NCc3ccccc3)nc(C)nc21 (stereo not given)	nt	?	nt	nt	-5%	nt
COc1cccc(-n2nnnc2SCC(=O)Nc2nc3c(s2)CCCC3)c1	-10%	3.2µM*	19%	i	8.9µM*	-9%
COc1cc(/C=C2\SC(=S)N(CCC(=O)Nc3cccc(O)c3)C2=O)cc(OC)c1OC	-36%	28%	-25%	?	?	13µM*
COc1cc(C(O)P(=O)(OC2CCCCC2)c2ccc(N(C)C)cc2)cc(OC)c1OC (stereo not given)	-4%	4%	-4%	i	4%	7%
CN1CCN(/N=C/c2ccc(N(C)c3ccccc3)cc2)CC1	-2%	-16%	-10%	?	-7%	-8%
Cc1ccc(-c2c[n+](CC(=O)Nc3nc(-c4ccc(F)cc4)cs3)c3n2CCC3)cc1	18µM*	7%	-17%	?	6%	?
COc1ccc(-c2csc(NC(=S)NC(=O)/C=C/c3ccc(C(C)C)cc3)n2)cc1OC	1%	4µM*	7%	i	7.9µM*	-6%
COCCCNC(=O)CNC(=S)N(Cc1ccccc1)Cc1cccnc1	0%	8%	15%	i	10%	1%
Cc1ccc(NC(=O)CN(C)CC(=O)Nc2sc3c(c2C(N)=O)CCC3)cc1	-19%	16µM*	?	i	?	?
C[C@]12CC[C@@H]3c4ccc(O)cc4CC[C@H]3[C@H]1C[C@@H](O)[C@H]2O	nt	nt	10%	nt	nt	nt
CCCCN1CCc2c1nc1ccc(Br)cc1c2N	16µM*	-3%	?	nt	1%	?
